Seven molecules from PubChem BioAssay (Tox21) can be followed below.

Each structure is given as a SMILES string. Unmarked numbers belong to inactive results. Results filed as inconclusive are left out. The source made the active and inactive calls. Unless noted, calls come from the whole dose curve; as a rule, active = well fitted curve in the direction sought with a large enough effect in the repeat runs; inconclusive = weak or mixed curves; inactive = no such curve, though single readings can be large; an effect the other way counts as inactive or inconclusive.

A short description of assay [1]: A CellTox Green Cytotoxicity Assay to monitor cytotoxicity in HepG2 cells - 32 hour (AID 1224883). Note: nearly all actives have a fitted effect of over 50% in size. Note: potency is the fitted concentration of half-maximal effect. Put shortly: (§1)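 Fluorescent DNA-binding dye, 600 HepG2 cells/well, 5 h preincubation then compound in DMSO; same plates read at 0–40 h, 37 C.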
A short description of assay [2]: A CellTox Green Cytotoxicity Assay to monitor cytotoxicity in HEK293 cells - 8 hour (AID 1224884). Note: nearly all actives have a fitted effect of over 35% in size. Note: potency is the fitted concentration of half-maximal effect. Put shortly: (§2)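 Homogeneous no-lysis format: HEK293 cell suspension mixed with CellTox Green reagent, seeded, incubated 5 h at 37 C/5% CO2, then dosed by pintool with compound in DMSO.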
Assay [3] can be described thus: qHTS RealTime-Glo MT Cell Viability Assay in HepG2 cells - 16 hour (AID 1224885). Note: nearly all actives have a fitted effect of over 50% in size. The method in brief:
(§3)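 Viability was tracked continuously by NanoLuc luminescence from prosubstrate reduced by living HepG2 cells, at successive time points over 40 h of compound exposure. Cells with reagent were preincubated 5 h at 37 °C before compound addition.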
In general terms: In qHTS, concentration-response curves come from the screen itself.

Assay [4] in a line: qHTS RealTime-Glo MT Cell Viability Assay in HEK293 cells - 24 hour (AID 1224886). For activity change, negative = cytotoxicity: top concentration of the series differs between compounds. Note: nearly all actives have a fitted effect of over 50% in size. Note: potency is the fitted concentration of half-maximal effect. The method in brief:
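Viability tracked continuously by luminescence as live cells reduce a prosubstrate for NanoLuc; HEK293 cells preincubated 5 h, compound-treated at 37 C, and read at 0, 8, 16, 24, 32 and 40 h.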

A short description of assay [5]: qHTS RealTime-Glo MT Cell Viability Assay in HEK293 cells - 8 hour (AID 1224887). For activity change, negative = cytotoxicity: top concentration of the series differs between compounds. Note: nearly all actives have a fitted effect of over 50% in size. Note: potency is the fitted concentration of half-maximal effect. Put shortly: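 Measured as luminescence from the same continuously cultured HEK293 wells at successive time points (0, 8, 16, 24, 32, 40 h) after compound addition. Reagent present from seeding; dosing at 5 h; incubation 37 C.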
Assay [6] is described as follows: A CellTox Green Cytotoxicity Assay to monitor cytotoxicity in HEK293 cells - 16 hour (AID 1224888). Note: nearly all actives have a fitted effect of over 35% in size. Note: potency is the fitted concentration of half-maximal effect. The method in brief: as §2
Assay [7] in a line: qHTS RealTime-Glo MT Cell Viability Assay in HepG2 cells - 0 hour (AID 1224889). Note: nearly all actives have a fitted effect of over 50% in size. Put shortly:
as §3

Assay [8] is described as follows: A CellTox Green Cytotoxicity Assay to monitor cytotoxicity in HepG2 cells - 8 hour (AID 1224890). Note: nearly all actives have a fitted effect of over 45% in size. Note: potency is the fitted concentration of half-maximal effect. The method in brief:
as §1

Assay [9] is described as follows: qHTS assay to identify small molecule antagonists of the estrogen receptor alpha (ER-alpha) signaling pathway using the BG1 cell line in the presence of 0.1 nM 17-beta-estradiol - cell viability counter screen (AID 1259241). Note: nearly all actives have a fitted effect of over 40% in size. Note: potency is the fitted concentration of half-maximal effect. The method in brief: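 Cytotoxicity counter-screen: live-cell protease activity measured by fluorescence (30 min reagent step) in the same wells. Cells were VM7Luc4E2 with endogenous ER-alpha and ERE-driven luciferase, treated 22 hr at 37C alongside 0.1 nM 17beta-estradiol final.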

A short description of assay [10]: qHTS assay to identify small molecule antagonists of the androgen receptor (AR) signaling pathway using the MDA cell line in the presence of 0.5 nM R1881 - cell viability counter screen (AID 1259242). Note: nearly all actives have a fitted effect of over 45% in size. The method in brief: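 Human breast carcinoma MDA-kb2 cells, cultured without CO2, receive compounds alongside 0.5 nM (final) R1881 agonist. After 16 hr at 37C, viability is taken as live-cell protease signal.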

Assay [11] deals with Estrogen receptor (Homo sapiens) (UniProt P03372). The experiment in a line: qHTS assay to identify small molecule antagonists of the estrogen receptor alpha (ER-alpha) signaling pathway using the BG1 cell line in the presence of 0.1 nM 17-beta-estradiol (AID 1259244). Note: nearly all actives have a fitted effect of over 50% in size. Note: potency is the fitted concentration of half-maximal effect. The method in brief:
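Seeding of stripped-serum-adapted VM7Luc4E2 cells, 24 h attachment, compound transfer, then 0.1 nM final 17beta-estradiol; after 22 h incubation, ONE-Glo reagent and luminescence reading.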

Assay [12] in a line: qHTS assay to identify small molecule phospholipidosis (PLD) inducers (AID 1259344; active = well fitted curve in the direction sought with a large enough effect; an effect the other way counts as inactive or inconclusive). Put shortly: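 Read-out is LipidTOX Red fluorescence (ex 595/em 615) imaged in HepG2 cells after 24 h compound exposure at 37 C, with Hoechst nuclear counterstain (ex 352/em 461) allowing per-cell normalisation.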
A short description of assay [13]: qHTS assay to identify small molecule HDAC inhibitors (AID 1259364). For activity change, negative = inhibition: top concentration of the series differs between compounds. Note: potency is the fitted concentration of half-maximal effect.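 Note: wild-type HCT-116 cells with endogenous class I/II HDAC activity; nearly all actives have a fitted effect of over 45% in size.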 The method in brief: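 After a 2 hr compound incubation (37C, 5% CO2), HCT-116 cells seeded at 1,500/well the day before received HDAC-Glo reagent; signal read as luminescence after 30 min at room temperature.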
A short description of assay [14]: qHTS assay to identify small molecule HDAC inhibitors - cell viability counter screen (AID 1259365). For activity change, negative = cytotoxicity: series mostly up to about 92 µM. Note: nearly all actives have a fitted effect of over 50% in size. Note: potency is the fitted concentration of half-maximal effect. Put shortly:
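CellTiter-Glo luminescence (30 min, room temperature) reported viability after a 2 h compound exposure at 37 C. Cells: wild-type HCT-116, 1,500 per well, seeded the night before.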

The nature of assay [15]: qHTS assay to identify small molecule agonists of the sonic hedgehog signaling (Shh) pathway - cell viability counter screen (AID 1259366). Note: nearly all actives have a fitted effect of over 50% in size. Note: potency is the fitted concentration of half-maximal effect. The method in brief: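 Cytotoxicity counter screen: CellTiter-Fluor reagent added after 23 h compound exposure, then 1 h at 37C and fluorescence read. Cells were 3T3 Gli1-Luc, seeded 2,000 per well and dosed 4 h post-plating.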
Assay [16] is described as follows: qHTS assay to identify small molecule antagonists of the sonic hedgehog signaling (Shh) pathway - cell viability counter screen (AID 1259367). Note: nearly all actives have a fitted effect of over 55% in size. Note: potency is the fitted concentration of half-maximal effect. Put shortly: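 Fluorescence read-out (CellTiter-Fluor, 1 hr at 37C) taken after 23 hr compound treatment of 3T3 Gli1-Luc cells stimulated with conditioned medium. Cells were seeded at 2,000 per well and pre-incubated 4 hr.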

A short description of assay [17]: qHTS assay to identify small molecule agonists of the sonic hedgehog signaling (Shh) pathway (AID 1259368; calls by dose curve;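 note: NIH/3T3-derived 3T3Gli1-Luc cells carrying a stable Gli1-driven firefly luciferase reporter; series mostly up to about 92 µM; nearly all actives have a fitted effect of over 15% in size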). The method in brief: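 Stable NIH/3T3 Gli1-Luc reporter clone; 24 hr cpd exposure after a 4 hr settling period; luminescence endpoint.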
Assay [18] can be described thus: qHTS assay to identify small molecule antagonists of the sonic hedgehog signaling (Shh) pathway (AID 1259369; calls by dose curve; note: nearly all actives have a fitted effect of over 45% in size; note: potency is the fitted concentration of half-maximal effect). The method in brief: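 Gli1 transcriptional reporter (firefly Luc) in NIH/3T3 background, conditioned-medium activated. 24hr exposure, luminescence endpoint.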
A short description of assay [19]: A CellTox Green Cytotoxicity Assay to monitor cytotoxicity in HepG2 cells - 0 hour (AID 1224882). Note: nearly all actives have a fitted effect of over 35% in size. Note: potency is the fitted concentration of half-maximal effect. Put shortly:
as §1

Assay [20] addresses Androgen receptor (Homo sapiens) (UniProt P10275). The experiment in a line: qHTS assay to identify small molecule antagonists of the androgen receptor (AR) signaling pathway using the MDA cell line in the presence of 0.5 nM R1881 (AID 1259243). Note: nearly all actives have a fitted effect of over 50% in size. Put shortly:
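Cells: MDA-kb2 (MMTV-luc). Stimulus: 0.5 nM R1881. Time: 16 hr, 37C, no CO2. Detection: ONE-Glo luminescence after 30 min at RT.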
% is set by controls: 0 for no effect and ±100 for the full control effect.

Sequence of Estrogen receptor (Homo sapiens) (P03372 whole entry, looked up): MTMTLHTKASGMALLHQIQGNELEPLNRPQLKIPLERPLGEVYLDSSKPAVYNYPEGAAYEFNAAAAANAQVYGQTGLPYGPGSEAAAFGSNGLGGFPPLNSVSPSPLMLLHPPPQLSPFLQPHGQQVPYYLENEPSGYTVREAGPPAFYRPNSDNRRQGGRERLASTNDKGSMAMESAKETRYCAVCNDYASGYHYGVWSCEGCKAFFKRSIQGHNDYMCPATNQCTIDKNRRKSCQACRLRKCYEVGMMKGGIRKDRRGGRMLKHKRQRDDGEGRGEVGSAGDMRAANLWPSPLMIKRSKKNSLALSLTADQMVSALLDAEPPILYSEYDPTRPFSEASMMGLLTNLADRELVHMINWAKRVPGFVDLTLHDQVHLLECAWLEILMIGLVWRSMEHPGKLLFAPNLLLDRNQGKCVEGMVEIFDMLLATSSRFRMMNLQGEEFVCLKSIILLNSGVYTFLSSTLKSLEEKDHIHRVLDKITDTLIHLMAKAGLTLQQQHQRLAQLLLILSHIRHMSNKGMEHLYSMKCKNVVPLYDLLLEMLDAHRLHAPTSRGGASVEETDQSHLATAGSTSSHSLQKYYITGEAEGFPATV
Sequence of Androgen receptor (Homo sapiens) (P10275 whole entry, looked up): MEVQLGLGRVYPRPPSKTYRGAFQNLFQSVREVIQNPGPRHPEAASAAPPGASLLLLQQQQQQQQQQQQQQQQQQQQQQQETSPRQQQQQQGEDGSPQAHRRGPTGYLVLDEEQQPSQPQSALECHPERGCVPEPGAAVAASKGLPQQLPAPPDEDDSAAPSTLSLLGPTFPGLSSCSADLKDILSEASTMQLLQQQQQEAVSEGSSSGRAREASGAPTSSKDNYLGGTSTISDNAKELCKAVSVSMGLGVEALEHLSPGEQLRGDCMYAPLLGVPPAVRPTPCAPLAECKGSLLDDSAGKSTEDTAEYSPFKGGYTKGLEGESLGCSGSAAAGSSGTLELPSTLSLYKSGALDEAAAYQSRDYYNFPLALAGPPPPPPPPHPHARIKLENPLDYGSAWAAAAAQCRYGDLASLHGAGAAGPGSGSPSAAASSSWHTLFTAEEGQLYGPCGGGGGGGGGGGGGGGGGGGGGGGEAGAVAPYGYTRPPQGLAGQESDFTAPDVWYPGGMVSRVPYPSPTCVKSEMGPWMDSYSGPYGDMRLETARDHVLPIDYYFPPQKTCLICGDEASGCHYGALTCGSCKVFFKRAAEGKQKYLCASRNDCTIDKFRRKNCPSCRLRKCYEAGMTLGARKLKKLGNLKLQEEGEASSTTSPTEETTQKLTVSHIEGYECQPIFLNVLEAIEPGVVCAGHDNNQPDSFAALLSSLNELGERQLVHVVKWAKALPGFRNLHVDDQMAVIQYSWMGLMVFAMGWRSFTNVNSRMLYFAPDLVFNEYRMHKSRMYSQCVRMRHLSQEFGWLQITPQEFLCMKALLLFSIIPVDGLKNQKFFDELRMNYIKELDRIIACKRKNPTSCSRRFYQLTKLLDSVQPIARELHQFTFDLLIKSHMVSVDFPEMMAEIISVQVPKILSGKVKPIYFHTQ

Take `CCOC(N)=O`: the Potency result in assay [1], in [2], in [3], in [4], in assay [5] and in assay [6] was “inactive” in each case. Moreover, the Potency entry in assay [7], in assay [8], in [9], in assay [10], in assay [11] and in [12] was “inactive” each time. For the same molecule, the Potency result in assay [13], in assay [14], in assay [15], in assay [16] and in assay [18] was “inactive” each time. For the same molecule, in assay [17], the call was inactive.

Regarding `O=c1[nH]cnc2c1ncn2[C@H]1CC[C@@H](CO)O1`, the Potency entry in assay [1], in assay [2], in assay [3], in [4], in [5] and in [6] was “inactive” in each case. Moreover, the Potency entry in assay [7], in [8], in assay [9], in assay [10], in assay [11] and in assay [12] was “inactive” throughout. In addition, the Potency result in assay [13], in assay [14], in [15], in assay [16] and in assay [18] was “inactive” each time. In assay [17], the molecule was classed as inactive.

Regarding `Nc1ccc([N+](=O)[O-])cc1O`, the Potency result in assay [19], in assay [1], in assay [2], in [3], in [4] and in assay [5] was “inactive” each time. The Potency entry in assay [6], in assay [7], in [8], in [11], in assay [12] and in [14] was “inactive” throughout. Further, the Potency was 61.1 µM (active) in assay [9], 30.6 µM (active) in assay [15] and 24.3 µM (active) in assay [16]. Moreover, in [17], the molecule was classed as inactive.

For `CC(=O)CCC(=O)O`, the Potency entry in [1], in assay [2], in [3], in [4], in assay [5] and in assay [6] was “inactive” each time. The Potency result in [7], in assay [8], in assay [9], in [10], in assay [11] and in assay [12] was “inactive” each time. In addition, the Potency result in [13], in assay [14], in assay [15], in assay [16] and in [18] was “inactive” in each case. In [17], the result was inactive.

Take `Nc1ccc2c(c1)CN1C(=O)c3ccccc3C1=N2`: the Potency in assay [19] was 10.4 µM (active); in assay [1], 10.4 µM (active); in assay [2], 10.4 µM (active); in [4], 9.28 µM (active); in assay [6], 10.4 µM (active); in assay [8], 10.4 µM (active). Further, the values for the Potency in [11], in assay [13] and in assay [14] were 3.26 µM (active), 0.326 µM (active) and 11.6 µM (active), respectively. Also, the activity change, negative = cytotoxic in [3] was -5.66% [at 15.8 µM]. In assay [7], the activity change, negative = cytotoxicity is 4.86% [at 15.8 µM]. In addition, the activity, negative = inhibition in assay [20] is 57.2% [at 19 µM]. Moreover, the activity change, negative = inhibition in [18] was -44.1% [at 19 µM].

Consider `F[B-](F)(F)F`, for which the Potency result in assay [19], in assay [1], in assay [2], in [3], in assay [4] and in assay [5] was “inactive” in each case. Further, the Potency entry in assay [6], in [7], in [8], in [9], in assay [10] and in assay [13] was “inactive” in each case. The Potency entry in [14], in assay [15], in [16] and in [18] was “inactive” each time. In addition, in assay [17], the call was inactive.

For the molecule `C=C1CC[C@H](O)C/C1=C\C=C1/CCC[C@]2(C)[C@@H]([C@H](C)CCCC(C)C)CC[C@@H]12`, the Potency entry in [19], in assay [1], in assay [2], in assay [3], in [6] and in assay [8] was “inactive” each time. Also, the Potency entry in [9], in [10], in assay [12], in assay [13] and in assay [14] was “inactive” each time. Further, the Potency was 43.2 µM (active) in assay [4], 24.3 µM (active) in assay [5] and 17.1 µM (active) in assay [18]. Further, the call in assay [17] was inactive.
